Experimental data reported in PubChem BioAssay AID1117319 (Southern Research Institute, 2015).
Several values for one entry are separate records, joined by “and”; a condition that tells them apart may be missing. Equal entries are not always repeated. About 1,500 (0.58%) of roughly 260,000 compounds were called active. Another 5% or so got no clear call; they are omitted.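 The calls were made as follows: active = inhibition above a set limit at one or more doses, reproduced on every date tested; inconclusive = results disagree between test dates, or hit never tested in dose response; inactive = the rest.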 Only a sample is shown. Measured potencies and affinities stand elsewhere.

target: Virion infectivity factor (Human immunodeficiency virus type 1 group M subtype B (isolate BH10)) + Virion infectivity factor (Human immunodeficiency virus type 1 group M subtype B (isolate BRU/LAI)) + Virion infectivity factor (Human immunodeficiency virus type 1 group M subtype B (isolate PCV12)) + Virion infectivity factor (Human immunodeficiency virus type 1 group M subtype B (isolate HXB2)) + DNA dC->dU-editing enzyme APOBEC-3G (Homo sapiens) (UniProt P69720+P69721+P69722+P69723+Q9HC16); assay: inhibitors of Vif binding to APOBEC3G peptide, primary screen, biochemical, TR-FRET, GST-Vif 1-94, biotin-A3G peptide, dose response retest (AID 1117319); settings: hits give high values;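 also: Vif residues 1-94 fused to GST binding biotinylated APOBEC3G peptide 110-148; 0% = full assay without inhibitor and 100% = GST in place of GST-Vif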

inhibition, inactive:
CC(=O)c1cccc(N/C=C\c2nnnn2-c2ccc(F)cc2)c1 -15.5%
CCOC(=O)c1ccc(-c2c(C)cc3oc(=O)cc(-c4ccccc4)c3c2C)cc1 -7.8%
CN(C)c1ccc(C=O)c(Oc2ccccc2)c1 -6.28%
COc1ccc(C(=O)c2ccc(N(C)C)cc2)c2ccccc12 -5.09%
CC1=NN(c2cccc(F)c2)C(=O)/C1=C/c1ccc(N(C)C)cc1 7.52%
CCN(CC)CC(O)Cn1c(C)c(-c2ccccc2)c2cc([N+](=O)[O-])ccc21 (stereo not drawn) -3.66%
CN(C)c1ccc(C=c2c3ccccc3n3c2c2c([n+]3C)CCCC2)cc1 26.6%
O=[N+]([O-])c1ccc2c(c1)c(-c1ccccc1)nc1nncn12 1.68%
Cc1cccc(C)c1NC(=O)C1CCCN(CCCc2ccccc2)C1 (stereo not drawn) 3.24%
COC(=O)c1ccc(CNC(=O)c2ccc(NS(=O)(=O)c3ccc4[nH]c(=O)[nH]c4c3)cc2)cc1 -7.35%
CCOc1ccc(NC(=O)/C(C=Nc2ccccc2)=C(\C)O)cc1 -3.41%
CCCc1nc(SCC(=O)N2CCCC2)c2ccccc2n1 -0.12%
CC(C)(C)OC(=O)N(CCc1ccccc1)Cc1ccccc1OCc1cccc(NC(=O)C2CCCC2)c1 1.13%
CN(C)CCCNC(=O)C[C@H]1C[C@H](C(=O)N2CCCCC2)[C@@]2(CCc3ccccc3)c3[nH]c4ccc(Cl)cc4c3CCN2C1=O 3.82%
O=C1CC(c2ccco2)CC(O)=C1C=NCCN1CCN(C(=O)Nc2ccc(Cl)cc2)CC1 (stereo not drawn) -5.15%
O=C1CC(c2ccco2)CC(O)=C1C=Nc1ccccc1-c1ccccc1 (stereo not drawn) 18.4%
Cc1ccc(N=CC2=C(O)CC(c3ccco3)CC2=O)cc1 (stereo not drawn) 14.7%
CCc1ccc(N=CC2=C(O)CC(c3ccco3)CC2=O)cc1 (stereo not drawn) -1.68%
O=C1CC(c2ccco2)CC(O)=C1C=NCCN1CCNCC1 (stereo not drawn) 31.7%
CC(C)C(=O)N1CCN(CCN=CC2=C(O)CC(c3ccco3)CC2=O)CC1 (stereo not drawn) -5.81% and 11.7%
O=C1CC(c2ccccc2)CC(O)=C1C=Nc1ccccc1Cl (stereo not drawn) -5.59%
Cc1[nH]nc(N=CC2=C(O)CC(c3ccco3)CC2=O)c1-c1ccc(Cl)cc1 (stereo not drawn) 8.53%
COc1cccc(NC(=O)CC(C)=O)c1 3.45%
CCNc1nc(NC(C)(C)C)nc(SCC(N)=O)n1 -9.57%
O=C(CN(Cc1cccs1)C(=O)CSc1nnc(COc2ccccc2)o1)NC1CCCCC1 3.54%
COc1ccc(C)cc1NC(=S)N1CCN(c2ncccn2)CC1 6.81%
CC1CCN(S(=O)(=O)c2ccc(C(C)C)cc2)CC1 -4.55%
Cc1cn([C@H]2C[C@H](O)[C@@H](CCC(=O)NCc3ccco3)O2)c(=O)[nH]c1=O 3.31%
Cc1cc(NC(=O)c2cc(-c3ccc(O)cc3)on2)no1 -3.11%
C=CCSc1nc2sc(C)c(C)c2c(=O)n1CC=C -3.91%
COc1ccc(N2C(=O)C3CCCN3C2c2cccs2)cc1 (stereo not drawn) -1.1%
O=C1C2CCCN2C(c2cccs2)N1c1ccc(Cl)cc1 (stereo not drawn) -1.78%
COc1cc(C2N(c3ccccn3)C(=O)C3CCCN32)cc(OC)c1OC (stereo not drawn) -8.96%
O=C1C2CCCN2C(c2ccccc2)N1c1ccc(Cl)cc1 (stereo not drawn) 15.8%
O=C(CNC(=O)c1ccc(Br)o1)Nc1cccc(S(=O)(=O)N2CCOCC2)c1 1.25%
CC1CCCCC1NC(=O)c1c(O)nc2ccccn2c1=O (stereo not drawn) -12.1%
COc1ccc(C(=O)Nc2ccc3c(c2)OCCO3)c(OC)c1 1.98%
Cc1ccc(C(=O)n2ncn(C)c2=S)cc1 -5.15%
COC(=O)CN1C(=O)COc2ccc(S(=O)(=O)N3CCCCC3)cc21 -2.76%
Cc1cc(N)c2ccccc2n1 3.24%
Nc1cccc2nc3ccccc3cc12 11.9%
O=C(CN1CCC(C(=O)c2ccc3c(c2)OCCO3)CC1)Nc1ccccc1F 2.56%
COc1cccc(C2NC(=O)c3ccccc3O2)c1OC (stereo not drawn) -1.95%
Cc1cc(-c2nnc(CCC(=O)N(CC3CC3)CC3CCCO3)o2)no1 (stereo not drawn) 0.72%
Cc1ccc(-c2cc(C(=O)Nc3c(C)n(C)n(-c4ccccc4)c3=O)[nH]n2)c(O)c1 23.2%
O=C(c1ccccc1)N1CCN(c2ccc(NCc3ccc4c(c3)OCO4)cc2)CC1 21.7%
CC(=O)Nc1ccc(N2CCN(C(C)=O)CC2)cc1 24.9%
CC(=O)N1CCN(c2ccc(NC(=O)c3ccc4c(c3)OCO4)cc2)CC1 18.3%
CC(=O)N1CCN(c2ccc(NCc3cccc4ccccc34)cc2)CC1 28.3%
Nc1c(C(=O)CSc2nccn2-c2ccc(Cl)cc2)c(=O)[nH]c(=O)n1C1CC1 -3.47%
CC1CCN(CCCCOc2cccc(Br)c2)CC1 -0.02%
COc1cccc(NC(=O)N(C)C[C@H]2OCc3cnnn3CCCC(=O)N([C@H](C)CO)C[C@@H]2C)c1 -12.7%
COc1ccc(Oc2cccc(Cl)c2CNC(=O)CSCC(=O)O)cc1 7.24%
COc1ccc(NC(=O)Cc2c[nH]c3ccccc23)cc1S(=O)(=O)N1CCOCC1 -3.49%
Cc1c(NC(=O)C(C)N2C(=O)C3C4C=CC(C4)C3C2=O)c(=O)n(-c2ccccc2)n1C (stereo not drawn) -0.22%
COc1ccc(C(=O)Cn2nnc(-c3ccccc3NC(=O)C3CCCCC3)n2)cc1 -3.13%
Cc1ccc(OCCCN2C(=O)C(=O)c3cc(C)ccc32)cc1 -4.93%
Cn1nnnc1SCCNS(=O)(=O)c1ccccc1 2.62%
Cc1cccc(Nc2cnn(C34CC5CC(CC(CC(=O)O)(C5)C3)C4)c(=O)c2Cl)c1 5.69%
Cc1ccc(Nc2cnn(C34CC5CC(CC(CC(=O)O)(C5)C3)C4)c(=O)c2Cl)cc1 -0.2%
O=c1[nH]nc(Cc2ccc3ccccc3n2)c2ccccc12 -4.55%
COC(=O)N1CCN(c2ccc(C(C)=O)cc2)CC1 5.12%
Cc1ccc(NC(=O)C2CCCN(S(=O)(=O)c3cnc[nH]3)C2)c(Br)c1 (stereo not drawn) 1.69%
COc1ccc(C(=O)Nc2nc(CC(=O)NCCc3cccc(OC)c3)cs2)cc1 0.4%
COc1cc(/C=C/c2ccc(O)cc2)cc(OC)c1 0.21%
COc1cc(O)cc(/C=C/c2ccccc2)c1 6.25%
CNS(=O)(=O)c1cccc(C(=O)OCC(=O)NC(C)CCc2ccccc2)c1 (stereo not drawn) 1.38%
COC(=O)c1ccc(-n2nnnc2SC)cc1 6.93%
CCOc1ccc(NC(=O)N[C@@H](Cc2ccccc2)C(=O)O)cc1 3.58%
CC(=O)Nc1ccc(NC(=O)CC2Nc3cccc4cccc(c34)NC2=O)cc1 (stereo not drawn) 18%
O=C(CC1Nc2cccc3cccc(c23)NC1=O)Nc1ccc(F)cc1 (stereo not drawn) 19.5%
Cc1ccc(C)c(CSc2nnc(C)c(=O)[nH]2)c1 -5.37%
Cc1nn(CC#N)c(=O)n1-c1ccc(F)cc1 0.42%
O=C(CCS(=O)(=O)c1ccc(Cl)cc1)N1CCN(c2ccc(F)cc2)CC1 -4.61%
O=C(CCS(=O)(=O)c1ccc(Br)cc1)N1CCN(c2ccc(Cl)cc2)CC1 5.94%
COc1ccc(CCN2CCCn3c2nc2c3c(=O)n(CC(N)=O)c(=O)n2C)cc1OC -0.32%
NS(=O)(=O)c1ccc(Cl)cc1[N+](=O)[O-] -11.6%
COc1ccc(N(CN2C(=O)C3CC=CCC3C2=O)C(=O)c2ccco2)cc1 (stereo not drawn) 18.2%
O=C1CCC(=O)N1CN(C(=O)c1ccco1)c1ccc(Cl)c(Cl)c1 3.26% and 3.71%
CCc1nn2c(=O)cc(COc3ccc(/C=C4\C(=N)N5N=C(C)SC5=NC4=O)cc3)nc2s1 -5.78%
Oc1c(CN2CCOCC2)cc(CN2CCOCC2)c(O)c1CN1CCOCC1 4.15%
Oc1c(CN2CCOCC2)ccc(CN2CCOCC2)c1O 30.9%
CC(=O)N1Cc2ccccc2C(C)CC12CCCC2 (stereo not drawn) -6.77%
CC1(C)Cc2ccccc2C2CC(O)C(=O)N21 (stereo not drawn) 4.18%
NC(=O)c1ccc[n+](Cc2ccc(-c3ccccc3)cc2)c1 8.95%
Cc1ccc(CN2C(=O)c3ccccc3NC2c2cc(Br)ccc2O)cc1 (stereo not drawn) -3.39%
CCOC(=O)C(C)(C)Sc1ncnc2nc[nH]c12 -1.07%
CCCCCCCCOC(=O)c1cc([N+](=O)[O-])c(Sc2ncnc3nc[nH]c23)c([N+](=O)[O-])c1 29.5%
CCn1c(SCC(=O)NCCc2ccccc2)nc2sc3c(c2c1=O)CCN(C)C3 14.3%
COc1ccccc1CCc1nnc(CCC(=O)NCC[C@@H]2C[C@@H]3C=C[C@H]2C3)o1 2.31%
O=C(c1ccco1)N1CCN(Cc2cc(=O)c(OCc3ccccc3Cl)co2)CC1 -9.22%
N#CC1=C(N)C2=CCCC[C@H]2[C@H](c2ccc(Br)cc2)C1(C#N)C#N 4.38%
N#CC(C#N)=C1C=C2C=C(N3CCCCCC3)CCC2CC1 (stereo not drawn) 8.28%
